Laboratory results reported in PubChem BioAssay (NCI).
This is part of a sample that, as a whole, favours compounds with a hit. Of some 83,000 tested, about 20% had one in any assay.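 Negative percent growth values reflect cell death: -40 means 40% of the cells present at the start died, and -100 means all died.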 Unmarked numbers belong to inactive results. Calls of active or inactive are those of the source. The calls were made as follows: active = growth percent below 10; inactive = the rest.

What was measured:
Assay in all cases: NCI-60 one-dose screen, 48 h (100 = growth as untreated, 0 = no growth, -100 = all killed)
Details in all cases: 10 µM
K-562 leukemia = tested on: K-562 leukemia
MALME-3M melanoma = tested on: MALME-3M melanoma
MDA-MB-231 breast = tested on: MDA-MB-231 breast
RXF 393 renal = tested on: RXF 393 renal
SF-268 CNS = tested on: SF-268 CNS
SF-295 CNS = tested on: SF-295 CNS
SF-539 CNS = tested on: SF-539 CNS
UACC-257 melanoma = tested on: UACC-257 melanoma
M14 melanoma = tested on: M14 melanoma
HCT-15 colon = tested on: HCT-15 colon
HT29 colon = tested on: HT29 colon
SNB-75 CNS = tested on: SNB-75 CNS
SNB-19 CNS = tested on: SNB-19 CNS
U251 CNS = tested on: U251 CNS
PC-3 prostate = tested on: PC-3 prostate
SK-MEL-5 melanoma = tested on: SK-MEL-5 melanoma
UACC-62 melanoma = tested on: UACC-62 melanoma
LOX IMVI melanoma = tested on: LOX IMVI melanoma
SK-MEL-28 melanoma = tested on: SK-MEL-28 melanoma
SK-MEL-2 melanoma = tested on: SK-MEL-2 melanoma

Compound | growth (K-562 leukemia) | growth (MALME-3M melanoma) | growth (MDA-MB-231 breast) | growth (RXF 393 renal) | growth (SF-268 CNS) | growth (SF-295 CNS) | growth (SF-539 CNS) | growth (UACC-257 melanoma) | growth (M14 melanoma) | growth (HCT-15 colon) | growth (HT29 colon) | growth (SNB-75 CNS) | growth (SNB-19 CNS) | growth (U251 CNS) | growth (PC-3 prostate) | growth (SK-MEL-5 melanoma) | growth (UACC-62 melanoma) | growth (LOX IMVI melanoma) | growth (SK-MEL-28 melanoma) | growth (SK-MEL-2 melanoma)
O=S(=O)(NCCNc1nccc(-c2c(-c3ccc(F)cc3)nc3sccn23)n1)c1ccc2ccccc2c1 | 54.6% | 81.2% | 98.3% | 91.3% | 68.3% | 68.2% | 104% | 71% | 82.9% | 76.4% | 44.9% | 79.3% | 105% | 71% | 73.4% | 69.2% | 71.7% | 71.3% | 93% | 
OCC1OC(n2cnc3c(N/N=C\c4ccccn4)ncnc32)C(O)C1O (configuration not stated) | 17.6% | -14.6% (active) | 42.5% | 33.4% | 21.5% | -1.12% (active) | 9.72% (active) | 38% | 8.81% (active) | 25.8% | 34.5% | 40.3% | 34.5% | 25.1% | 21% | -10.1% (active) | 22% | 11.2% | 38% | 
COc1ccc(-c2nn(-c3cccc(NC(=O)Nc4cccc(C(F)(F)F)c4)c3)cc2-c2ccncc2)cc1Cl | 8.89% (active) | -10.4% (active) | 1.25% (active) | 23.2% | 23.5% | 5.07% (active) | 16.2% | -5.98% (active) | 4.56% (active) | 23.5% | 2.94% (active) | 21.5% | 37.1% | -25.2% (active) | 3.59% (active) | 2.68% (active) | -21.5% (active) | 22.6% | 15.6% | 
CC(=O)C1CCC2C3CC(F)C4=CC(=O)CCC4(C)C3C(O)CC12C (configuration not stated) | 86.1% | 86.6% | 98.8% | 118% | 106% | 97.8% | 101% | 98.6% | 93.6% | 108% | 101% | 103% | 109% | 104% | 90.6% | 102% | 103% | 101% | 112% | 
O=C(Nc1cccc(-n2cc(-c3ccncc3)c(-c3ccc(O)c(Cl)c3)n2)c1)Nc1ccc(Cl)c(Cl)c1 | 5.72% (active) | -27% (active) | -44.9% (active) | -26.2% (active) | 10.9% | -40.4% (active) | -19.8% (active) | -42.7% (active) | -50.3% (active) | 14.1% | 37.8% | 7.7% (active) | 38.2% | -70.9% (active) | -7.87% (active) | -47% (active) | -43% (active) | -34.4% (active) | -21.5% (active) | 
O=C(N/N=C\c1cc(Cl)ccc1[N+](=O)[O-])c1ccco1 | 102% | 125% | 95% | 115% | 99.3% | 108% | 92.4% | 95% | 108% | 97% | 107% | 96% | 102% | 97.4% | 100% | 111% | 101% | 103% | 110% | 
Nc1ccccc1NC(=O)CCCCC(=O)Nc1ccc2c(c1)/C(=C/c1ccc[nH]1)C(=O)N2 | 99.6% | 32.9% | 93% | 62.9% | 71.9% | 98.4% | 53.1% | 97.9% | 69.9% | 92.2% | 67.2% | 16.9% | 76.4% | 48.5% | 81.6% | 87.7% | 58% | 85.2% | 86.1% | 
N#CCCN1C/C(=C/c2ccc(Br)cc2)C(=O)/C(=C/c2ccc(Br)cc2)C1 | 3.42% (active) | -48.4% (active) | -39.4% (active) | -89.1% (active) | -36.2% (active) | -20.2% (active) | -55.1% (active) | -33.5% (active) | -55.1% (active) | 0.513% (active) | -33.8% (active) | 33.3% | -46.6% (active) | -80.8% (active) | -34% (active) | 1.94% (active) | -75% (active) | -71.3% (active) | -36.8% (active) | 5.41% (active)
COc1ccc(-c2nn(-c3cccc(NC(=O)Nc4cc(C(F)(F)F)cc(C(F)(F)F)c4)c3)cc2-c2ccncc2)cc1Cl | 7.03% (active) | -19.9% (active) | -63% (active) | -12.6% (active) | 9.51% (active) | -1.97% (active) | -42.9% (active) | -31% (active) | -34.1% (active) | 12.1% | -17.4% (active) | 6.77% (active) | 30.2% | -75.5% (active) | -14.7% (active) | -37.6% (active) | 7.55% (active) | 12.9% | -5.48% (active) | 
N#CSCC1CC(O)(c2ccccc2)CC(c2ccc(Cl)cc2)O1 (configuration not stated) | 44.8% | 7.26% (active) | 60.8% | 9.83% (active) | 34.6% | 46.6% | 58.8% | 87.8% | 9.35% (active) | 58.8% | 3.59% (active) | 49.2% | 81.5% | 55.2% | 29.4% | 68.3% | 56.5% | 13.1% | 72.1% | 
CCN1CCCC1CNC(=O)c1ncc(-c2ccc(C(F)(F)F)cc2)c(NC2CCCCCC2)n1 (configuration not stated) | 8.32% (active) | 54% | 67.3% | 74.1% | 86.8% | 69.3% | 94.7% | -46.2% (active) | 26.1% | 90.8% | 11.7% | 74.3% | 85.2% | 52.7% | 58.4% | 45.2% | 78.3% | 87.1% | 81.5% | 
CC/C(C)=C(\C)C(=O)O | 100% | 99.7% | 111% | 110% | 105% | 94.7% | 104% | 91.7% | 104% | 107% | 106% | 94.5% | 112% | 105% | 104% | 103% | 112% | 92.7% | 111% | 102%
O=c1[nH]c2ccc(Cl)cc2c2ccccc12 | 110% | 60.7% | 78.2% | 61.1% | 79.4% | 97.9% | 80.1% | 105% | 94.7% | 93.3% | 70.3% | 33.2% | 65.9% | 65.9% | 92.8% | 70.6% | 88.3% | 98.5% | 94.6% | 107%
COc1ccc(CN2CCC(N3CCCC3=O)c3cc(Cl)ccc32)cc1 (configuration not stated) | 106% | 88.6% | 123% | 126% | 108% | 124% | 110% | 112% | 97% | 104% | 88.8% | 103% | 99.5% | 105% | 84.4% | 103% | 85.2% | 103% | 116% | 
CCCC(F)C(=O)O (configuration not stated) | 97.6% | 103% | 111% | 117% | 107% | 83.5% | 102% | 92.2% | 97.5% | 100% | 97.5% | 99.2% | 102% | 95.9% | 90.5% | 105% | 100% | 100% | 111% | 
Nc1c(C(=O)Nc2cccc(F)c2)sc2nc3c(cc12)C(=O)CCC3 | 20.1% | 32.4% | 40.8% | -14.3% (active) | 73.5% | 7.23% (active) | -17.4% (active) | 57.3% | 15.3% | 25.8% | 16.7% | 24.9% | 48.9% | 32.1% | 20.7% | 43.2% | 43.4% | 46.5% | 49.7% | 
